Only some compounds are listed: those with a hit (about 1.8% of all), similar ones and a draw of the others.
BRCA1 expr act – BRCA1 expression activation | MCF7-BRCA1-FFLuc reporter, luminescence, 48 h; response scale: scaled: vehicle 0%, 10 µM genistein 100% | Potency, µM (doses to about 46.1 µM), without a hit: at the highest dose activation, hits mostly activators | 380,000 compounds, 1.1% hits | AID 624202; further: potency means the concentration at half of the fitted maximal effect; nearly all actives have a fitted effect of over 80% in size
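Luminescence from a BRCA1-driven firefly luciferase in MCF7 cells was the read-out, taken 15 min after substrate addition following 48 h compound exposure at 37 °C. Data were normalized to a 10 microM genistein control and DMSO vehicle.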
pAkt inh – Akt phosphorylation inhibition; Neuro2A IGF-stimulated pAkt S473 HTRF, 20 min; hits give low values; activity change, % for hits at 50 µM; 360,000 compounds, 0.32% hits; AID 651550; in the data active means activity change below about -80%; inconclusive means mostly about -51% to -80%; further: on the % scale 0 is the no-effect control and ±100 the full control effect
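Neuro2A cells in DMEM with 0.5% FBS, overnight at 37 deg C, given compound at single 50 µM final, then IGF (6 nM final) for 20 min at 37 deg C. Lysed; phospho-Akt Ser473 by HTRF after 24 h, 665/615 ratio.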
A-T KAP1 phos – potential ataxia-telangiectasia treatment; F2112 A-T fibroblasts, KAP-1 phosphorylation AlphaLISA; neocarzinostatin DNA damage 30 min before lysis; Potency, µM (titrated, usually from 57.5 µM), inactives show at the top dose activation, actives largely listed as activators; 320,000 compounds, 0.19% hits; further: potency means the concentration at half of the fitted maximal effect; % of control where 0% means no effect; nearly all actives have a fitted effect of over 45% in size
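ATM-like activity read as KAP-1 phosphorylation via AlphaLISA donor/acceptor antibody pairs after lysis and 6 hr at 25C. Cells were ATM-null patient fibroblasts (F2112, hTERT), dosed 60 min, then exposed to the DSB inducer NCS for 30 min.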
Mm-Cpn inhibitor – M. maripaludis TRiC chaperonin inhibition; purified Mm-Cpn ATPase, ADP Transcreener TR-FRET; Potency, µM (series often up to 76.9 µM), for inactives: at the top dose activity, negative = inhibition, hits mostly inhibitors; 330,000 compounds, 0.031% hits; AID 504842; further: potency means the concentration at half of the fitted maximal effect; on the % scale 0 is the no-effect control and ±100 the full control effect; nearly all actives have a fitted effect of over 80% in size
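25 nM Mm-CPN + cpd, 10 min 37°C; + 10 uM ATP, 30 min 37°C; buffer 30 mM Tris pH 7.4, 100 mM KCl, 5 mM MgCl2, 1 mM DTT; Transcreener ADP HTRF detection 30 min RT.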
CCT chaperon mod – cytosolic chaperonin activity modulation; purified chaperonin ATPase assay, HTRF ADP detection, 30 min; activity change, % (concentration not given with the values), hits read low; 360,000 compounds, 0.3% hits; in the data active means activity change below about -30%; further: on the % scale 0 is the no-effect control and ±100 the full control effect
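TRiC at 40 or 20 nM final (batch-dependent) in 30 mM Tris pH 7.4, 100 mM KCl, 5 mM MgCl2, 1 mM DTT, with compound at single 76 uM and 10 uM ATP, 30 min at 37 deg C. ADP detected by HTRF Transcreener, 665/615 ratio.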
Numbers without * were called inactive; i = inactive; ? = inconclusive; . = not tested or not shown; [ ] = another dose, or the depositor's remark. Unless noted, the call rests on the fitted dose curve; in most records, active means well fitted curve in the direction sought with a large enough effect; inconclusive means small, poorly fitted or top-dose-only effect, or another doubt; inactive means no such curve, though single readings can be large; an effect the other way counts as inactive or inconclusive.

SMILES	BRCA1 expr act	pAkt inh	A-T KAP1 phos	Mm-Cpn inhibitor	CCT chaperon mod
O=C(NCCc1ccccc1F)C1CCC(=O)N(Cc2ccc(Cl)cc2)C1 (stereo not given)	4%	i	-3%	-2%	-1
COc1ccc2cc3cc(C(=O)NCCCN4CCc5ccccc5C4)sc3nc2c1	7.1µM*	i	2%	1%	0
CC(C)c1cc(=O)oc2c3c4c(cc12)CCCN4CCC3	-31%	i	?	-5%[15.4 µM]	-2
COc1ccccc1C(=O)Nc1nnc(-c2ccccc2)s1	-2%	i	14%	-12%	-3
Cc1ccc(-c2nc3n(n2)C(c2ccccc2C)C=C(c2ccc(Cl)cc2)N3)cc1 (stereo not given)	0%	.	.	.	.
CN(C)S(=O)(=O)c1cccc(NC(=O)COC(=O)c2cc3ccccc3oc2=O)c1	10µM*	i	20%	-5%	-1
O=C(Nc1cccc(-c2ccc(N3CCOCC3)nn2)c1)c1ccc(Cl)cc1	55%	i	-8%	-1%	-4
C=C1CCN([C@H](C(=O)OCc2ccc(C)cc2)C(C)C)S(=O)(=O)c2ccccc21	-19%	i	40µM*	1%	0
Nc1nc(=S)[nH]c(N)c1N	-8%	.	.	.	.
CC(C)CCOc1ccc(CC(=O)NO)cc1	-1%	.	.	.	.
CC(=O)N(Cc1ccccc1)c1c(N)nc(N)[nH]c1=O	26%	i	.	.	-5
COc1ccc(CC(=O)NO)cc1OC	0%	.	.	.	.
COc1ccc(-c2nn3c(COc4ccccc4)nnc3s2)cc1OC	-2%	-117%*	4%	3%	-1
CCOc1ccc2nc3c(cc2c1)CN(CCOC)C(=NC)S3	11%	-88%*	9%	-5%	-2
COc1cc(OC)cc(C(=O)NC(C(=O)Nc2ccc3c(c2)OCCO3)C(C)C)c1 (stereo not given)	50%	i	-5%	4%	-1
CCCCn1nc(NC(=O)c2cccs2)c2cc3cc(OC)ccc3nc21	-46%	i	28µM*	-7%	2
COc1ccc(CNc2nc3ccccc3s2)cc1OC	99%	i	0%	0%	-3
CC1CCCC(NC(=O)c2n[nH]c(=O)c3ccccc23)C1C (stereo not given)	11µM*	i	2%	2%	-2
CCCc1ccc(Oc2cc(C)nc(N3CCOCC3)n2)cc1	3%	i	25µM*	0%	-5
Cn1ccs/c1=N\C(=O)Nc1cccc(Cl)c1	3.5µM*	i	4%	-4%	-1
N#C/C(=C/c1ccc(N2CCCCC2)cc1)c1cccc(F)c1	7.9µM*	i	-9%	0%	-2
CCCN1CCN(c2ncnc3sc(C(=O)Nc4ccc(C(C)C)cc4)c(C)c23)CC1	-27%	.	.	.	.
CN(NC(=O)c1ccccc1F)c1ccc([N+](=O)[O-])cn1	0%	i	-6%	1%	-43*
CCc1ccc(NC(=O)N2CCCCCC2)cc1	7.1µM*	i	-1%	-2%	0
Cc1ccc(NC(=O)CSCc2ccco2)cc1	10µM*	i	-3%	-2%	4
SMILES	BRCA1 expr act	pAkt inh	A-T KAP1 phos	Mm-Cpn inhibitor	CCT chaperon mod
CCC(C)Sc1ccc(-c2nc3cc(C)ccn3c2NC2CCCCC2)cc1 (stereo not given)	-6%	i	?	0%	-1
CCc1noc(C)c1C(=O)N1CC(C)SC1=Nc1ccc(Cl)cc1 (stereo not given)	-25%	i	-1%	1%	-4
O=C(CCNC(=O)Cn1cnc2ccccc2c1=O)NCC1CCCO1 (stereo not given)	-8%	i	0%	1%	-7
CSc1nc(=O)[nH]c2nc[nH]c12	4%	.	.	.	.
O=C(COC(=O)c1cccnc1SCC(=O)NCc1ccccc1)NCc1ccccc1	-64%	-89%*	8%	-16%	1
COc1ccc(/C=N/NC(=O)c2cc(-c3ccc(C)cc3C)nc3ccccc23)cc1COC(C)=O	10%	-89%*	12%	-1%	1
S=C(NCCCc1cnc[nH]1)NCCCN(Cc1ccc(Cl)cc1)c1ccc(-c2ccccc2)cn1	-69%	.	.	.	.
O=C(CSc1nc2ccccc2o1)Nc1nncs1	4%	-116%*	2%	2%	-2
COc1cc(O)oc1C=Nc1ccc(Cl)cc1Cl	-1%	i	2%	-1%	1
CNc1nc(-c2ccc([N+](=O)[O-])cc2)cs1	10µM*	i	-3%	1%	-1

Screening results deposited in PubChem by National Center for Advancing Translational Sciences (NCATS).
